We go through 18 compounds from PubChem BioAssay (EPA / NIEHS).

Each structure is given as a SMILES string. Inconclusive results are not listed. Calls of active or inactive are those of the source. How the source made its calls: active means hit-call score of the fitted dose curve at least 0.9, where 1 is the maximum; inconclusive means response in the unintended direction; inactive means score below 0.9.

Sequence of human Peripheral-type Benzodiazepine Receptor (PBR), TSPO (gene 706) (P30536 whole entry, looked up): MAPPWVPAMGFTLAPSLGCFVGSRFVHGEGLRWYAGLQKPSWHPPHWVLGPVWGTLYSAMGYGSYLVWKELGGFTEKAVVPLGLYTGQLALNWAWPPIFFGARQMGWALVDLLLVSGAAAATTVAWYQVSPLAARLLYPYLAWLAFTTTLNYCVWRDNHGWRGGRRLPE
Sequence of bovine Gamma-Aminobutyric Acid Type A Receptor Agonist (GABAR Agonist), GABRA1 (gene 780973) (P08219 whole entry, looked up): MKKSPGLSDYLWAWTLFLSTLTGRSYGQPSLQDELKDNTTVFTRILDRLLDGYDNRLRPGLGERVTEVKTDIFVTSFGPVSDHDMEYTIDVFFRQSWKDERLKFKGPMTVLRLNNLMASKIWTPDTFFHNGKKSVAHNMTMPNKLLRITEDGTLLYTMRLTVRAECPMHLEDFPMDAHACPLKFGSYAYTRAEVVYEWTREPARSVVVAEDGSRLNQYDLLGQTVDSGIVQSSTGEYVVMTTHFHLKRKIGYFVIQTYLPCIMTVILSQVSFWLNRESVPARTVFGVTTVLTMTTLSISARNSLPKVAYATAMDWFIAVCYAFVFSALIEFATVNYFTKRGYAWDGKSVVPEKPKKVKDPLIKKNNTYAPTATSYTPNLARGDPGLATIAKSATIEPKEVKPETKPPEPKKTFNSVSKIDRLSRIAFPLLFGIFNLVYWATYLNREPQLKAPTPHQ
Sequence of rat Peripheral-type Benzodiazepine Receptor (PBR), Tspo (gene 24230) (P16257 whole entry, looked up): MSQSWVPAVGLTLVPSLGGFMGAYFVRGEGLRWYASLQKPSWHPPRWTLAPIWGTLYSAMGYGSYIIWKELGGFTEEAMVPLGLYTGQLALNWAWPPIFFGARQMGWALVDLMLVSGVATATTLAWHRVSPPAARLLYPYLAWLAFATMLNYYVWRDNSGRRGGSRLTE

The target of one test is human Serotonin, 5-Hydroxytryptamine Receptor 3 (5HT3), HTR3A (gene 3359) (UniProt P46098). As to the kind of experiment: NVS_LGIC_h5HT3: NovaScreen (NVS) Ligand-Gated Ion Channel Assay for human Serotonin, 5-Hydroxytryptamine Receptor 3 (5HT3) (AID 2283325). The method in brief: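 Initially tested at 25 uM in duplicate, then up to 50 uM in concentration-response for actives, compounds competed with a radioligand for HEK293-derived human 5-HT3 receptor. Bound counts were measured by filtration and scintillation at 1 h; loss of signal versus DMSO.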
Sequence of human Serotonin, 5-Hydroxytryptamine Receptor 3 (5HT3), HTR3A (gene 3359) (P46098 whole entry, looked up): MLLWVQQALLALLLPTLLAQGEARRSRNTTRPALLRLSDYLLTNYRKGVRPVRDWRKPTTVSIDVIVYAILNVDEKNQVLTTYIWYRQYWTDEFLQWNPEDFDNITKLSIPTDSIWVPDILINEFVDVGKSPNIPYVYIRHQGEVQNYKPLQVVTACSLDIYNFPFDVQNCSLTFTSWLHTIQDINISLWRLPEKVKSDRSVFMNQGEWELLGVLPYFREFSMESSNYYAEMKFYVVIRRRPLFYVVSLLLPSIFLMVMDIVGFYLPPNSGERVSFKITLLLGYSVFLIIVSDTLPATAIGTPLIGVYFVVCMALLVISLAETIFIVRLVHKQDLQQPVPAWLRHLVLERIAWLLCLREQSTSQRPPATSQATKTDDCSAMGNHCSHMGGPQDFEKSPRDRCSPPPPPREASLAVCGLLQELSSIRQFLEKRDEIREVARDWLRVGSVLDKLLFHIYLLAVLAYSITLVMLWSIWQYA
On to `COc1cc(S(=O)(=O)O)c(C)cc1N=Nc1c(O)ccc2cc(S(=O)(=O)O)ccc12`, for which the concentration at half-maximal activity (AC50) is 32.8 µM (active).

As for `NCC1(Cc2noc(=O)[nH]2)CCCCC1`, the compound was called inactive.

As to `CCCCCCCCCCCC(=O)OC`, the compound was called inactive.

With `Cc1ccc(Cl)cc1`, the AC50 was 7.56 µM (active).

As for `O=C(OCCCCCOC(=O)c1ccccc1)c1ccccc1`, the AC50 is 0.0428 µM (active).

Take `COc1cc(C=O)ccc1O`: the AC50 was 15 µM (active).

For a further test, the target named is human Peripheral-type Benzodiazepine Receptor (PBR), TSPO (gene 706) (UniProt P30536). The test can be described thus: NVS_MP_hPBR: NovaScreen (NVS) Membrane Protein Assay for human Peripheral-type Benzodiazepine Receptor (PBR) (AID 2283331).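 Further: hits reduce radioligand binding relative to DMSO baseline.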 As to the method:
(§1) NVS_MP_hPBR is a biochemical, single-readout assay that uses extracted gene-proteins from Human colonic cell membranes in a tissue-based cell-free assay. Measurements were taken 1 hour after chemical dosing in a 48-well plate.NVS_MP_hPBR is one of one assay component(s) measured or calculated from the NVS_MP_hPBR assay. It is designed to make measurements of radioligand binding, a form of binding reporter, as detected with scintillation counting signals by Filter-based radiodetection technology.Data from the assay component NVS_MP_hPBR was analyzed into 1 assay endpoint. This assay endpoint, NVS_MP_hPBR, was analyzed in the positive analysis fitting direction relative to DMSO as the negative control and baseline of activity. Using a type of binding reporter, loss-of-signal activity can be used to understand changes in the binding as they relate to the gene TSPO. Furthermore, this assay endpoint can be referred to as a primary readout, because the performed assay has only produced 1 assay endpoint. To generalize the intended target to other relatable targets, this assay endpoint is annotated to the transporter intended target family, where the subfamily is cholesterol transporter.
(§2) Binding assays used specific radioligands (tritiated, iodinated) with non-radioactive competitive displacement ligands in agonist or antagonist protocols (as indicated) and various reference compounds and inhibitors to titrate specific binding to receptors and transporters. Most enzyme assays (CYPs, kinases, phosphatases, proteases, HDACs) used recombinant protein and specific substrates (fluorescence mostly, some colorimetric and radioactive) and inhibitors, followed by a biochemical separation of substrate and product. All assays for the biochemical HTS were initially run in duplicate at a single concentration (10 uM for CYP450 assays and 25 uM for all others). […] Each assay was run with positive and negative controls, and concurrent controls on every plate. The follow-up (secondary) screen tested active chemical-pairs in concentration series, as well as a few additional assays not tested in the primary screen, some selected negative inactives, and several cases re-run in the concentration series for confirmatory purposes.
`Nc1ccccc1N`: the compound was classed as inactive.

For the compound `Cc1ccc(C(C)C)c(O)c1`, the AC50 was 18.3 µM (active).

For `Nc1ccc2c(c1)C(=O)c1ccccc1C2=O`, the outcome was inactive.

Consider `CC=Cc1ccc(O)c(OC)c1`, for which the AC50 is 17.2 µM (active).

As for `C=CCOC(=O)c1ccccc1C(=O)OCC=C`, the AC50 is 25 µM (active).

The target in the next test is rat Peripheral-type Benzodiazepine Receptor (PBR), Tspo (gene 24230) (UniProt P16257). The test can be described thus: NVS_MP_rPBR: NovaScreen (NVS) Membrane Protein Assay for rat Peripheral-type Benzodiazepine Receptor (PBR) (AID 2283335). As to the method:
as §1, with “NVS_MP_rPBR” for “NVS_MP_hPBR”, “Rat kidney” for “Human colonic cell”, “plate.NVS_MP_rPBR” for “plate.NVS_MP_hPBR”, “NVS_MP_rPBR,” for “NVS_MP_hPBR,”, “Tspo.” for “TSPO.”
as §2
In the case of `Nc1ccc(S(=O)(=O)c2ccc(N)cc2)cc1`, the AC50 is 3.28 µM (active).

For `NS(=O)(=O)c1cc2c(cc1Cl)NCNS2(=O)=O`, the call was inactive.

`Cc1ccc(C(C)C)c(O)c1`: the call was inactive.

For the compound `CCCCC(CC)COC(=O)CC(C(=O)OCC(CC)CCCC)S(=O)(=O)O` (stereo not drawn), the AC50 is 9.22 µM (active).

For the compound `CC=Cc1ccc(O)c(OC)c1`, the AC50 is 3.55 µM (active).

For the compound `Cc1oc(-c2ccccc2)nc1CCOc1cccc2c1ccn2CCC(=O)O`, the AC50 is 46.5 µM (active).

For `C=CCOC(=O)c1ccccc1C(=O)OCC=C`, the compound was classed as inactive.

Another test concerns the target bovine Gamma-Aminobutyric Acid Type A Receptor Agonist (GABAR Agonist), GABRA1 (gene 780973) (UniProt P08219). As to the kind of experiment: NVS_LGIC_bGABAR_Agonist: NovaScreen (NVS) Ligand-Gated Ion Channel Assay for bovine Gamma-Aminobutyric Acid Type A Receptor Agonist (GABAR Agonist) (AID 2283338). As to the method: NVS_LGIC_bGABAR_Agonist is a biochemical, single-readout assay that uses extracted gene-proteins from Bovine cerebellar membranes in a tissue-based cell-free assay. Measurements were taken 1 hour after chemical dosing in a 48-well plate.NVS_LGIC_bGABAR_Agonist is one of one assay component(s) measured or calculated from the NVS_LGIC_bGABAR_Agonist assay. It is designed to make measurements of radioligand binding, a form of binding reporter, as detected with scintillation counting signals by Filter-based radiodetection technology.Data from the assay component NVS_LGIC_bGABAR_Agonist was analyzed into 1 assay endpoint. This assay endpoint, NVS_LGIC_bGABAR_Agonist, was analyzed in the positive analysis fitting direction relative to DMSO as the negative control and baseline of activity. Using a type of binding reporter, gain-of-signal activity can be used to understand changes in the binding as they relate to the gene GABRA1. Furthermore, this assay endpoint can be referred to as a primary readout, because the performed assay has only produced 1 assay endpoint. To generalize the intended target to other relatable targets, this assay endpoint is annotated to the ion channel intended target family, where the subfamily is ligand-gated ion channel.
as §2
Regarding `CC(=O)OCCOCCOCCOC(C)=O`, the compound was called inactive.

As to `CC(C)(C)c1cc(O)c(C(C)(C)C)cc1O`, the compound was classed as inactive.

`Cc1ccc(C(C)C)c(O)c1`: the compound was called inactive.

On to `Cc1cccc([N+](=O)[O-])c1C`, for which the compound was called inactive.

Consider `COc1cc(C=O)ccc1O`, for which the compound was classed as inactive.
